High-throughput results from PubChem BioAssay.
A selection: hits, their analogues and other compounds. The true share with any hit is near 4.1%.
hcDAF12 agonist = H. contortus DAF-12 nuclear receptor activators, primary screen, cell-based, luminescence, HEK293, lit1-tk-luc reporter. HEK293 hcDAF-12 lit1-tk-luc reporter; 0% DMSO, 100% Δ7-dafachronic acid. activation, % at 6.8 µM. 370,000 tested, 1.4% active. AID 652067, 2013;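 active means activation above the mean of all tested compounds plus 3 SD, cut at about 5.5% in these data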
DAX1 inh-1 = DAX1 (NR0B1) inhibitors, primary screen, cell-based, HEK293, Gal4-DAX1, luciferase luminescence | AID 504766, 2011 | inhibition, % at 6.75 µM | Nuclear receptor subfamily 0 group B member 1 (Homo sapiens), P51843 | HEK293 Gal4-DAX1 luciferase reporter | 340,000 tested, 0.99% active;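 active means inhibition above the mean over all tested compounds plus 3 SD, cut at about 4.2% in these data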;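 further: inhibition shows as a rise in luminescence from relieved DAX1 repression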
hgDAF12 agonist = H. glycines DAF-12 receptor agonists, primary screen, cell-based, luminescence, HEK293, GAL4 fusion, UAS-luciferase. Nuclear hormone receptor DAF-12 (Heterodera glycines), GAL4 fusion. HEK293 GAL4-hgDAF12 UAS-luciferase reporter, agonist luminescence; normalized to butyrate control. activation, % at 6.8 µM. 370,000 tested, 1.8% active. AID 687014, 2013;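 active means activation above a cutoff set at the mean of all screened compounds plus 3 SD, cut at about 10% in these data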
DAX1 inh-2 = DAX1 (NR0B1) inhibitors on StAR promoter, primary screen, cell-based, luminescence, SF-1 (NR5A1), full-length DAX-1; HEK293T StAR-luciferase reporter, SF-1/DAX-1 repression relief; inhibition, % at 6.8 µM; 370,000 tested, 1.1% active; AID 652010, 2013;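 active means inhibition above the mean over all tested compounds plus 3 SD, cut at about 3.6% in these data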;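 further: higher inhibition means more luminescence from relief of DAX-1 repression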
ssDAF-12 act = S. stercoralis DAF-12 nuclear receptor activators, primary screen, cell-based, luminescence, HEK293, GRIP1 co-expression, lit1-tk-luc; Nuclear hormone receptor DAF-12 (Strongyloides stercoralis); HEK293 ssDAF-12/GRIP1 lit1-tk-luc reporter; % of 3 µM dafachronic acid response; activation, % at 6.8 µM; 370,000 tested, 1% active; AID 652126, 2013;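 active means activation above the mean over all tested compounds plus 3 SD, cut at about 0.9% in these data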
LXR ag = LXR agonists, Gal4 luciferase reporter, confirmation, counter-screen for hcDAF-12 agonist project, cell-based, luminescence, HEK293, H. contortus campaign | 3,400 tested, under 10 active | activation, % at 6.8 µM | shares compounds with hcDAF12 agonist | HEK293 Gal4-LXR tk-luc reporter, 24 h; normalized: DMSO 0%, positive control 100%;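 active means mean percent activation of the reporter above a cutoff set as the average over tested compounds plus their standard deviation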
Target sequence (P55055 whole entry, looked up, the tested form may be a part): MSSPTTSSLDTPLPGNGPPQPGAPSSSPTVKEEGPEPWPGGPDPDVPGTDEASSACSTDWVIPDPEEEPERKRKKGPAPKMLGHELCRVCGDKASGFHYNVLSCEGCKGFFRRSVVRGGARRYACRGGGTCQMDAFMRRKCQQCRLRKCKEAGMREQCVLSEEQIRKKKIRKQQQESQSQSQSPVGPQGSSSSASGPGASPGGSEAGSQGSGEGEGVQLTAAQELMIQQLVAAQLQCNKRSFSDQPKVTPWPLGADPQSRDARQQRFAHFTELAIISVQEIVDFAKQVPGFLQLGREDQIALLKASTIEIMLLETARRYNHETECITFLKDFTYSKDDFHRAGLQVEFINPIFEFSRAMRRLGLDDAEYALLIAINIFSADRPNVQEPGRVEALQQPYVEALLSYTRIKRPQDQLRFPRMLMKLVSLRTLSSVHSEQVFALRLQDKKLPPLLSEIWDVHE
hcDAF12 ag = H. contortus DAF-12 receptor agonists, confirmation, cell-based, luminescence, HEK293, lit1-tk-luc, triplicate | shares compounds with hcDAF12 agonist | HEK293 hcDAF-12 lit1-tk-luc reporter; % of Δ7-dafachronic acid response | activation, % at 6.8 µM | 3,400 tested, 61% active | AID 743032, 2013;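 active means mean activation across triplicate tests above the threshold derived from the earlier primary screen, cut at about 5.5% in these data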
hgDAF12 conf = H. glycines DAF-12 receptor agonists, confirmation, cell-based, luminescence, HEK293, GAL4-LBD fusion. shares compounds with hgDAF12 agonist. HEK293 GAL4-hgDAF12 luciferase reporter, agonist mode; percent of butyrate response. activation, % at 6.8 µM. 3,300 tested, 80% active;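 active means mean activation over triplicate wells above the hit cutoff derived from the earlier primary screen, cut at about 11% in these data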
LXR ag 2 = LXR agonists, Gal4 luciferase reporter, confirmation, counter-screen for hgDAF-12 agonist project, cell-based, luminescence, HEK293, H. glycines campaign. activation, % at 6.8 µM. 3,300 tested, under 10 active. shares compounds with hgDAF12 agonist. AID 743051, 2013. 24 h;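 active means mean activation of the triplicate above a set limit carried over from the primary screen, none filed active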
Of the large screens only hits and unclear results are named; the others gave an inactive call (follow-up assays come after a bar, where shown).

COC(=O)[C@]12C[C@H](CC(=O)NCCc3ccccc3OC)C(=O)N(Cc3ccco3)C1=C[C@H](COCc1ccccc1)O[C@@H]2C	none (no result: DAX1 inh-1)
N/C(=N\OC(=O)c1cc(Br)ccc1Cl)c1ccccn1	hcDAF12 agonist 15.6, hgDAF12 agonist 21.0, DAX1 inh-2 3.7, ssDAF-12 act 3.8 | LXR ag inactive | hcDAF12 ag 14.6 | hgDAF12 conf 23.1 | LXR ag 2 inactive
CC(C)CNC(=O)OCc1cn(Cc2ccccc2C(F)(F)F)nn1	none (no result: DAX1 inh-1)
CC(C)NC(=O)OC[C@@H]1CSCCS(=O)(=O)N1	none (no result: DAX1 inh-1)
CS(=O)(=O)N1CCN(c2ccc(NC(=O)c3ccc(Br)o3)cc2)CC1	none
COc1ccc2[nH]c(C(=O)Nc3cccc(C)n3)cc2c1	hcDAF12 agonist 7.9, hgDAF12 agonist 15, DAX1 inh-2 3.7, ssDAF-12 act 0.9 (no result: DAX1 inh-1) | LXR ag inactive | hcDAF12 ag 6.2 | hgDAF12 conf 22 | LXR ag 2 inactive
Cc1ccc(/C=N/Nc2nc(C(C)(C)C)cs2)o1	none
CCCCNC(=O)C1CCCN1C(=O)Nc1cc(C)cc(C)c1 (stereo not drawn)	none (no result: DAX1 inh-1)
CCOC(=O)c1sc(=NC(=O)c2ccco2)n(C)c1C	hcDAF12 agonist 9.0, hgDAF12 agonist 13.5 | LXR ag inactive | hcDAF12 ag 11.1 | hgDAF12 conf 13.6 | LXR ag 2 inactive
Cn1c(N)c(C(=O)CCc2ccccc2)c(=O)n(C)c1=O	hcDAF12 agonist 10, hgDAF12 agonist 21, DAX1 inh-2 4.5 (no result: DAX1 inh-1) | LXR ag inactive | hcDAF12 ag 6.8 | hgDAF12 conf inactive | LXR ag 2 inactive
C(=N\Nc1nncc2ccccc12)/c1ccccc1	hcDAF12 agonist 7.7 | LXR ag inactive | hcDAF12 ag 14
Cc1csc2ncc(C(=O)Nc3cccc(C(F)(F)F)c3)c(=O)n12	none
Cc1ccc(S(=O)(=O)/N=C(/NC(=S)Nc2cccc(C)c2)c2ccccc2)cc1	none
Cc1cc(-c2ccc(N3CCOCC3)cc2)nc2ccccc12	hcDAF12 agonist 15, hgDAF12 agonist 20, ssDAF-12 act 0.9 | LXR ag inactive | hcDAF12 ag 7.9 | hgDAF12 conf 14 | LXR ag 2 inactive
Cc1ccc(Nc2nc(-c3ccccc3)cs2)nc1	hcDAF12 agonist 19.1, hgDAF12 agonist 13.3, DAX1 inh-2 3.7, ssDAF-12 act 1.9 | LXR ag inactive | hcDAF12 ag 16.5 | hgDAF12 conf 22.7 | LXR ag 2 inactive
